Measured values published in PubChem BioAssay (NCI).
About 79,000 compounds went through this panel and 15% of them were active in at least one assay; those are over-represented in the sample as a whole. A number with no mark means an inactive call. Active and inactive are the calls of the source. Rule as the data show it: active = growth inhibition above about 70%; inactive = the rest.

Legend:
[1] = NCI Yeast Anticancer Drug Screen. Data for the rad50 strain (AID 155);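 also: 0% = growth of vehicle-only cultures of the same strain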; details: S. cerevisiae rad50 strain growth inhibition; at 50.0 µM; hits give high values
Summary of the method: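 Relative growth inhibition (compound vs vehicle) was measured in yeast with a defined repair-gene alteration.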

[2] = NCI Yeast Anticancer Drug Screen. Data for the mec2-1 strain (AID 157); details: S. cerevisiae mec2-1 strain, at 50.0 µM, hits give high values
Summary of the method: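 mec2-1 yeast strain, carrying an alteration in DNA damage repair or cell cycle control, was exposed to compounds; growth inhibition was measured relative to vehicle-treated controls.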

[3] = NCI Yeast Anticancer Drug Screen. Data for the sgs1 mgt1 strain (AID 161);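 also: 0% = growth of cultures given vehicle only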; details: S. cerevisiae sgs1 mgt1 strain, at 50.0 µM, hits give high values
Summary of the method: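 Growth of a repair-deficient yeast mutant was monitored after compound treatment and expressed as inhibition relative to vehicle-treated cultures.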

[4] = NCI Yeast Anticancer Drug Screen. Data for the cln2 rad14 strain (AID 165);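 also: 0% = growth equal to vehicle treated cultures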; details: S. cerevisiae cln2 rad14 strain, at 50.0 µM, hits give high values
Summary of the method: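 Yeast carrying cln2 and rad14 alterations (cell cycle control and DNA damage repair) were exposed to compounds. Growth inhibition was measured against vehicle-treated controls.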

[5] = NCI Yeast Anticancer Drug Screen. Data for the bub3 strain (AID 167); details: S. cerevisiae bub3 mutant strain, at 50.0 µM, hits give high values
Summary of the method: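 Screening used yeast with an engineered genetic alteration affecting cell cycle control. Compound-exposed cultures were compared with vehicle cultures, and reduced growth was taken as inhibition.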

[6] = NCI Yeast Anticancer Drug Screen. Data for the mlh1 rad18 strain (AID 175); details: S. cerevisiae mlh1 rad18 strain growth inhibition; at 50.0 µM; hits give high values
Summary of the method: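 Growth inhibition of the yeast strain was measured after compound exposure and expressed relative to vehicle-treated controls. The strain carries defined defects in DNA damage repair.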

Row | SMILES | growth inhibition [1] | growth inhibition [2] | growth inhibition [3] | growth inhibition [4] | growth inhibition [5] | growth inhibition [6]
1 | Nc1ccc(S(=O)(=O)S(=O)(=O)c2ccc(N)cc2)cc1 | -0.1% | 1.95% | -3.55% | 12.4% | -0.9% | -2.95%
2 | O=C1c2ccccc2Cc2ccccc21 | 3.5% | 7.75% | -1.7% | -19.4% | 16.4% | 7.55%
3 | CCOC(=O)COc1cc2c(cc1Cc1ccc(OC)cc1)OCO2 | -5.4% | -7.45% | 5.45% | 6.2% | 39.4% | 11.7%
4 | N/C(=N\N=C\c1c[nH]c2cc(C(F)(F)F)ccc2c1=O)NO | -10.9% | -7.45% | 28.4% | 11.1% | 2.9% | 2.25%
5 | COc1cccc(C(F)(F)F)c1 | -3.1% | 10.3% | -10.3% | -6.85% | 19.4% | -13%
6 | NC(=O)NC(=O)/C=C/C(=O)O | 3.75% | -12.9% | -4.15% | -12.4% | 9.7% | -3.2%
7 | O=C1OC(c2cccc3ccc(Br)cc23)c2ccccc21 (configuration not stated) | 21.1% | 0.5% | 6.2% | 19.5% | 16.1% | 3.45%
8 | O=c1oc2ccccc2c(O)c1C=NC(=S)c1ccncc1 | -30.6% | -38.4% | -27.9% | 24.9% | -11.3% | -25.5%
9 | N#C/C(=C\c1cc(Br)c(O)c(Br)c1)c1ccccn1 | 50.5% | 50.1% | 24.4% | 2.55% | -3.35% | 52.6%
10 | CC1=CC(C)(C)NC(=S)N1c1ccc(O)cc1 | 0% | -14.8% | 11.3% | -24.8% | 6.8% | 15.8%
11 | COc1ccc(-c2c([O-])oc(-c3ccccc3)[n+]2C)cc1 | 17.8% | -18.4% | -6.2% | 7.3% | 3.1% | -4.1%
12 | COC(=O)C(=O)C(C)C(=O)C(C)c1nc(NC(=O)Nc2ccc(Cl)cc2)n[nH]1 (configuration not stated) | 1.65% | -3.7% | 3% | -32% | 13.4% | 7.1%
13 | CCN(CC)C(=O)Cc1c(C(=O)N(CC)CC)c(=O)nc2sccn12 | -27.2% | -15.8% | -30.8% | -23.3% | -25% | -43.6%
14 | CC(=O)OCC1OC(n2c(=O)n(-c3ccccc3)c(=O)c3ccccc32)C(OC(C)=O)C(OC(C)=O)C1OC(C)=O (configuration not stated) | -12.8% | 11.3% | -7.9% | 19.1% | -6.85% | 4.65%
15 | Cc1cc(C(=O)O)c2c([nH]1)c(C)cc1nc3ccccc3c12 | 12.6% | 5.65% | -10% | 12.1% | 4.95% | -19.2%
16 | CN(N)C(=O)Nc1ccc([N+](=O)[O-])cc1 | 16.4% | 5.65% | -2.7% | 7.45% | 12% | -1.75%
17 | C[N+]1(C)CCC2=CC(=O)CC(c3ccccc3)C2C1 (configuration not stated) | 11.7% | -0.6% | 12.6% | 20.8% | -3.3% | -12%
18 | CC(C)CCCC(C)C1CCC2C1CCC1C2CCC2(C)CCC(=O)CCC12C (configuration not stated) | 24.8% | -2.85% | -2.55% | -17.8% | 1.6% | -4%
19 | Cc1cc([NH-])c([NH-])cc1C.[Cl][Pt+2][Cl] | -2.85% | -6.4% | -0.15% | -0.3% | -6.4% | -25.9%
20 | COC(=O)CCC(=O)CC(=O)C(=O)Nc1ccc(F)cc1 | 3.2% | 3.75% | -1.7% | -2.6% | -15.6% | 7.75%
21 | O=C(Oc1ccccc1[N+](=O)[O-])Oc1ccccc1[N+](=O)[O-] | -3.45% | 16.3% | 19.5% | -29.4% | 16.2% | -2.7%

Row | SMILES | growth inhibition [1] | growth inhibition [2] | growth inhibition [3] | growth inhibition [4] | growth inhibition [5] | growth inhibition [6]
22 | Cn1c(=O)c2[nH]c(=S)n(CC3CCCCC3)c2n(C)c1=O | -1.95% | -3.55% | -8.4% | -29% | 0.1% | 17.4%
23 | COc1cc2c(c(OC)c1OC)-c1ccc(OC)c(=O)cc1C(NC(=O)CCCCCNc1ccc(N=[N+]=[N-])cc1[N+](=O)[O-])CC2 (configuration not stated) | 88.5% (active) | 84.4% (active) | 45% | 36% | 12.8% | 84.3% (active)
24 | Cc1ccc(S(=O)(=O)N(Cc2cccc([N+](=O)[O-])c2)c2ccc(C(=O)O)cc2)cc1 | 8.45% | 4.55% | 0.8% | -12.7% | 5.95% | 21.1%
25 | Cc1c(C)c(Br)c(C)c(C)c1Br | -7.45% | -18.3% | 4.25% | 10.3% | -6.2% | -16.8%
26 | CCCCCCC1NN(C(C)=O)C(CCCCCC)NN1C(C)=O (configuration not stated) | 10.5% | -4.1% | 7.65% | 49.1% | 7.1% | -3.75%
27 | Nc1cccc(-c2nc3ccccc3[nH]2)c1 | -21.9% | -26.4% | -17.8% | -9.2% | -20.2% | -14.6%
28 | COc1ccccc1CNCc1nc2ccccc2[nH]1 | 4.8% | 2.6% | 6.9% | 13.2% | 0.55% | 36.6%
29 | Cn1c(=O)oc2cc(C(O)CN3CCN(Cc4ccccn4)CC3)c(Cl)cc21 (configuration not stated) | -19.6% | 3.9% | -4.5% | 2.45% | 6.25% | 11.4%
30 | CCOC(=O)CSc1ccnc(=O)[nH]1 | -9.25% | -8.9% | -5.35% | 0.1% | -16% | -31.8%
31 | O=C1CC2CC(=O)C(S(=O)c3ccccc3)C2C1 (configuration not stated) | 6.25% | 11.7% | 20.1% | 3.35% | -1.6% | 18.6%
32 | OCC(O)C1OC(n2cnc3c(=S)nc[nH]c32)C(O)C1O (configuration not stated) | 2.85% | -6.75% | -3.8% | -42.8% | -6.5% | -10.6%
33 | CCCCN(C(=O)N(CC)CC)[Si](C)(C)C | -17.6% | -41.7% | -12.4% | 14% | -14.7% | -25.3%
34 | BrCC1=CC(c2ccccc2)(c2ccccc2)c2ccccc21 | 96.2% (active) | 97% (active) | 97.3% (active) | 94.3% (active) | 96.2% (active) | 96.1% (active)
35 | Clc1ccc(C=Nc2ccc3c(c2)Cc2ccccc2-3)c(Cl)c1 | -5.15% | -33.6% | -21.6% | -3.85% | -35.2% | -2.4%
36 | CC1(C)CNC[C@@](C)(O)C(=O)NC(C)(C)CNC[C@@](C)(O)C(=O)N1 | 9.75% | 5.75% | -32.6% | 4.7% | -46.3% | -9.2%
37 | CN(C)S(=O)(=O)C(c1ccccc1)C(O)(c1ccccc1)c1ccc(Cl)cc1 (configuration not stated) | 72.1% (active) | 45.5% | 54.1% | 22.9% | 16.8% | 57%
38 | CCC(C)(C)c1ccc(OCCCCNC(=O)c2ccc3ccccc3c2O)c(C(C)(C)CC)c1 | -7.65% | 2.05% | -14.2% | -37.1% | -18.2% | 3.15%
39 | CCOC(=O)C(C(=O)OCC)=C(C)C | -9.9% | -32% | -12.2% | -3.1% | -26.1% | -37.3%
40 | O=c1oc2ccccc2c(O)c1[N+](=O)[O-] | 10.6% | -11.2% | -6.4% | 2.7% | -7.15% | 3.65%
41 | O=S=NCCCl | -14.3% | -14.6% | -13.2% | 1.5% | -10.8% | 0.35%
42 | OCC#C[C@@H]1CC[C@H]1C#CCO | 7.3% | -3.3% | 6.3% | 2.3% | 2.6% | -6%
